# From PubChem BioAssay (NCATS)
# Records with an inconclusive call do not appear. Where a call stands in place of a potency, no number is given. Activity calls are given as the source filed them. The call rests on the fitted dose curve; in most records, active means well fitted inhibition curve with a large enough effect; inconclusive means small, poorly fitted or top-dose-only effect; inactive means flat fitted curve, though single readings scatter.
# Target: Phospholipid hydroperoxide glutathione peroxidase GPX4 (Homo sapiens) (UniProt P36969)
# Sequence (P36969 whole entry, looked up): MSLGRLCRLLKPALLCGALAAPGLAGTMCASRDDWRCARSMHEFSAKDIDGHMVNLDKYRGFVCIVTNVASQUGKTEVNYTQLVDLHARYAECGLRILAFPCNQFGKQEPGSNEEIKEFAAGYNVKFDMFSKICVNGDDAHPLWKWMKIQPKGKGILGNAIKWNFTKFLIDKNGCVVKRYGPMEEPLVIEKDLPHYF
# Assay: Primary qHTS Assay for Inhibitors of Recombinant Selenoprotein Glutathione Peroxidase 4 (GPX4) (AID 1845192); further: nearly all actives have a fitted effect of over 65% in size
# Conditions: recombinant GPX4, GR-coupled NADPH fluorescence, 15 min; series mostly up to 50 µM; activity change, negative = inhibition: at the top concentration
# Outline: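 NADPH consumption, followed by fluorescence at 340/450 nm between 0 and 15 min, reports GPX4 activity via coupled glutathione reductase (100 nM). Enzyme 200 nM was pre-exposed to compound 30 min; 0.5 mM cumene hydroperoxide and 1 mM GSH served as substrates.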
SMILES,"activity change, negative = inhibition",Potency,outcome
Cc1sc2c(c1C)C(c1ccc(Cl)cc1)=N[C@@H](CC(=O)OC(C)(C)C)c1nnc(C)n1-2,-23.4% (inactive),,
O=c1[nH]c2ccccc2n1C1CCN(CCCC(c2ccc(F)cc2)c2ccc(F)cc2)CC1,,inactive,
CC(O)(CS(=O)(=O)c1ccc(F)cc1)C(=O)Nc1ccc(C#N)c(C(F)(F)F)c1 (centres undefined),,inactive,
NN=C(N)N,,inactive,
Cc1ncc(CNC(=O)N(CCCl)N=O)c(N)n1,,inactive,
O=C1NCN(c2ccccc2)C12CCN(CC1COc3ccccc3O1)CC2 (centres undefined),-7.96% (inactive),,
CC(CCc1ccccc1)NC(C)C(O)c1ccc(O)cc1 (centres undefined),,inactive,
CC[C@@H](CO)NC(=O)[C@@H]1C=C2c3cccc4[nH]cc(c34)C[C@H]2N(C)C1,,inactive,
CN1C[C@H](CNC(=O)OCc2ccccc2)C[C@@H]2c3cccc4c3c(cn4C)C[C@H]21,-9.27% (inactive),,
CC(=O)[C@H]1CC[C@H]2[C@@H]3CC[C@H]4C[C@H](O)CC[C@]4(C)[C@H]3C(=O)C[C@]12C,,,inactive
CC(=O)[C@H]1CC[C@H]2[C@@H]3CC[C@H]4C[C@](C)(O)CC[C@]4(C)[C@H]3CC[C@]12C,3.84% (inactive),,
NCC(O)c1ccc(O)cc1 (centres undefined),,inactive,
N#CC(C#N)=Cc1ccc(O)c(O)c1,,,inactive
c1ccc(C2CC2)c(OCC2=NCCN2)c1,-3.38% (inactive),,
COc1ccccc1N1CCNCC1,-0.0214% (inactive),,
CCCN1CCC[C@@H]2Cc3[nH]ncc3C[C@H]21,,inactive,
Cc1cccc(C)c1NC1=NCCCS1,,inactive,
Nc1ccncc1,,inactive,
CC[C@@H](CO)NC(=O)[C@@H]1C=C2c3cccc4c3c(cn4C)C[C@H]2N(C)C1,,inactive,
